# FMDV inh – blocks foot and mouth disease virus | FMDV antiviral cell-based qHTS | Potency, µM (highest dose often 57.9 µM), usual class: inhibitors | 1.2% of 410,000 active; calls by dose curve; tested in HEK293T cells; note: read-out not given here; nearly all actives have a fitted effect of over 45% in size
# RE007 growth inh – less growth of the S. pombe RE007 Vpr strain. Potency, µM (highest dose often 92.2 µM), actives largely listed as inhibitors. S. pombe RE007 Vpr strain, BacTiter-Glo ATP luminescence, 24 h. 0.21% of 360,000 active; active = well fitted falling curve with a large enough effect; inconclusive = small, poorly fitted or top-dose-only effect; inactive = no such curve, though single readings can be large or run the other way; note: nearly all actives have a fitted effect of over 50% in size
#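 Fission yeast strain RE007, carrying one chromosomally integrated HIV-1 vpr copy, was seeded at OD 0.01 in PMG+AL medium with 23 nL pinned compound. After 24 h at 30 °C and 99% humidity, viability was read by BacTiter-Glo luminescence.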
# MARV entry inh – blocks Marburg virus binding to or entry into cells. 1.8% of 300,000 active. Potency, µM (highest dose often 37.8 µM), most hits filed as inhibitors. Marburg virus pseudotyped entry inhibition, cell reporter; calls by dose curve; tested in HEK293 cells
# Sm TGR inh – S. mansoni TGR enzyme inhibition; AID 485364; 3% of 360,000 active; Q962Y6; purified TGR, DTNB reduction, TNB absorbance 405 nm; Potency, µM (series often up to 114 µM), usual class: inhibitors; note: nearly all actives have a fitted effect of over 60% in size
#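 First, TGR (20 nM dispensed) and NADPH were mixed with compound. Second, a 15 min room-temperature incubation followed. Third, further NADPH and then DTNB were added to start the reaction. Finally, TNB absorbance was monitored kinetically.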
# HCV inh – inhibitors of hepatitis C virus infection; Huh7.5.1 HCVcc-Cre infection, luciferase reporter, 44 h; Potency, µM (titrated, usually from 41.8 µM), actives largely listed as inhibitors; 3.4% of 340,000 active
#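 Seed cells (1,000/well) for 4 h; treat with compound and infect with HCVcc-Cre, moi about 0.5. Incubate 44 h, then detect luciferase activity.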
# LASV entry inh – Lassa virus entry inhibition; 1.2% of 300,000 active; Lassa virus pseudotype entry inhibition, cell reporter; Potency, µM (titrated, usually from 37.9 µM), usual class: inhibitors; calls by dose curve; tested in HEK293 cells; note: nearly all actives have a fitted effect of over 50% in size
# Numbers stand for hits; . = inactive; ? = inconclusive; / = no result given. A selection: hits, their analogues and other compounds. The true share with any hit is near 7.2%. Unless noted, calls come from the whole dose curve; as a rule, active = well fitted curve in the direction sought with a large enough effect; inconclusive = small, poorly fitted or top-dose-only effect, or another doubt; inactive = no such curve, though single readings can be large; an effect the other way counts as inactive or inconclusive.
SMILES,FMDV inh,RE007 growth inh,MARV entry inh,Sm TGR inh,HCV inh,LASV entry inh
CCOC(=O)c1cccc(NC(=O)c2ccc3c(c2)OCO3)c1,.,.,.,.,?,?
COc1ccc(NC(=O)CSc2nc(C)cs2)c(OC)c1,.,.,/,.,.,/
COc1ccc(C(=O)Nc2ccc(N3CCCCCC3)cc2)cc1S(=O)(=O)N1CCOCC1,.,.,/,.,8.9µM,/
COc1cc2c(cc1OC)CN(Cc1cc(OC)c(O)c(OC)c1)CC2,.,.,.,8.9µM,.,.
NC(=O)c1c(NC(=O)CSc2nnc(-c3ccccc3)n2CC2CCCO2)sc2c1CCC2 (configuration not stated),.,.,.,28.2µM,?,.
Nc1nc(CN2CCN(c3ccccc3F)CC2)nc(Nc2ccc3c(c2)OCCO3)n1,22µM,.,.,.,.,.
Cc1nc2ccccc2c2c1CC(C(C)(Cl)Br)O2 (configuration not stated),8.91µM,.,/,.,3.16µM,/
COc1ccc(Cc2c(-c3cccc(Cl)c3)nc3cc(C)c(Br)c(C)n23)c(C)c1,.,.,/,/,/,/
O=C(NCCc1cn2ccccc2n1)c1cc(COc2c(F)cccc2F)on1,?,.,.,39.8µM,.,.
O=C(CSc1nc(=O)n(CCN2CCOCC2)c2c1CCC2)Nc1ccc(F)cc1F,.,/,/,.,/,.
Cc1nc2cccnc2n1C1CCN(S(=O)(=O)c2ccc(Cl)cc2)CC1,.,/,/,.,/,.
COc1ccc2oc(=O)cc(CN3CCN(C(=O)c4ccccc4)CC3)c2c1,.,/,.,.,/,.
CC(=O)Nc1cccc(-c2nnc(SCC(=O)c3cc([N+](=O)[O-])ccc3Br)o2)c1,?,/,?,.,/,.
Cc1ccc(CS(=O)Cc2ccc(C(=O)NC3CCC(C)CC3)o2)cc1 (configuration not stated),.,.,?,?,.,.
O=C(O)CCc1ccc(-c2cccs2)n1NC(=O)c1cccs1,.,.,.,?,.,.
COc1cccc(Nc2nc(-c3sc(C)nc3C)cs2)c1,.,.,/,.,5µM,/
CCC(=O)C1=C(c2ccc(F)cc2)N(C(=O)CC)n2c(nnc2C2CCCCC2)S1,.,/,/,.,/,.
O=C(NCCc1ccc(Cl)cc1)C(=O)NCC(c1ccco1)S(=O)(=O)c1ccc(Cl)cc1 (configuration not stated),.,/,/,3.98µM,/,.
CC(C)(C)OC(=O)N[C@@H](Cc1ccccc1)c1nnc(SCC(=O)O)o1,.,.,.,.,.,.
c1cncc(Nc2nc(-c3cccs3)cs2)c1,.,.,.,.,3.16µM,.
O=C(c1ccc(Cl)cc1)N1CCN(CCc2ccncc2)CC1,.,/,.,.,/,.
COC(=O)C1=C(c2cccc(OCc3ccccc3)c2)C[C@@H]2CC[C@H]1N2C(=O)NCCCc1ccccc1,.,.,/,.,?,/
O=C(NCc1nnc2n1CCN(Cc1ccccc1C(F)(F)F)CC2)c1ccncc1,.,/,/,/,/,/
Cc1nc(NCc2cnn(C)c2C)sc1-c1ccn(CC2COc3ccccc3O2)n1 (configuration not stated),.,/,/,/,/,/
Cc1ccc(C)c(NC(=O)CSc2ncc3c(n2)-c2ccccc2N(Cc2ccccc2C)S3(=O)=O)c1,.,/,/,.,/,.
SMILES,FMDV inh,RE007 growth inh,MARV entry inh,Sm TGR inh,HCV inh,LASV entry inh
CC1(C)Cc2c(c(N3CCCC3)nc3sc4c(N5CCNCC5)ncnc4c23)CO1,.,.,/,.,14µM,/
O=C(NNC(=O)c1cc(-c2ccco2)nc2ccccc12)c1ccccc1,.,.,.,11.2µM,.,.
Cc1cccc(NC(=O)CSc2nc(N)cc(N)n2)c1,.,.,.,.,.,.
O=C1C(=Cc2ccc(Br)o2)C(=O)c2ccccc21,.,.,?,11µM,.,.
CCc1cccc(CC)c1NC(=S)NCCc1c(C)[nH]c2ccc(C)cc12,.,.,?,.,22µM,?
CCCCCCn1c(N2CCCC2)nc2c1c(=O)n(C)c(=O)n2C,28µM,.,?,.,?,.
COc1ccc(-c2cc(-c3c(O)c(OC)c4occc4c3OC)[nH]n2)cc1OC,/,.,.,.,11µM,.
Cc1cc(C)nc(S[C@H]2C[C@@H](C(=O)N3CCN(c4ccccc4F)CC3)N(Cc3ccccc3F)C2)n1,.,/,/,/,/,/

# Screening data: PubChem BioAssay, National Center for Advancing Translational Sciences (NCATS)
